Compound activity from PubChem BioAssay.
Shown are actives, neighbours in structure and some others; about 19% of the full set was active somewhere.
TDP1 cell noCPT = qHTS for Inhibitors of human tyrosyl-DNA phosphodiesterase 1 (TDP1): qHTS in cells in absence of CPT | DT40 Tdp1-/- hTDP1 cells, no CPT, ATP luminescence, 48 h | Potency, µM (titrated, usually from 46.2 µM), actives largely listed as inhibitors | 420,000 tested, 15% active; also: nearly all actives have a fitted effect of over 55% in size
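Growth of hTDP1-complemented DT40 Tdp1-knockout cells is measured by ATP luminescence after at least 48 hr compound exposure at 37 °C, with DMSO substituting for the 20 nM CPT used in the parallel screen.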
DT40 TDP1 CPT = DT40-hTDP1 cell growth loss with CPT; chicken DT40 Tdp1-/-;hTDP1 cells + 20 nM CPT, ATP luminescence, 48 h; Potency, µM (series often up to 46.2 µM), hits mostly inhibitors; 420,000 tested, 12% active; AID 686979; also: nearly all actives have a fitted effect of over 55% in size
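Cell growth measured by CellTiter-Glo luminescence after a minimum 48 h, 37 C compound exposure with 20 nM CPT in Tdp1-knockout DT40 cells stably expressing hTDP1, seeded 400/well; qHTS titration format.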
HT1080NT lethal = kills 2HG-producing HT-1080-NT fibrosarcoma cells. HT-1080-NT fibrosarcoma viability, CellTiter-Glo ATP luminescence, 48 h. Potency, µM (top dose mostly 46.1 µM), most hits filed as cytotoxic. 360,000 tested, 1.6% active. AID 686970;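 also: NT is the 2HG producing partner of a matched IDH1 knockdown line; nearly all actives have a fitted effect of over 55% in size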
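HT-1080-NT; 750 cells/well; 5% FBS RPMI; 48 h compound, 37 degrees C; CellTiter-Glo luminescence; curve fitting and curve-class assignment.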
HT1080 IDH1KD tx = kills HT-1080 cells with IDH1 knockdown; Potency, µM (top dose mostly 46.1 µM), usual class: cytotoxic; 360,000 tested, 2% active; HT-1080 IDH1 knockdown viability, ATP luminescence, 48 h
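In this qHTS, HT-1080 cells depleted of IDH1 are exposed for 48 h at 37 °C to compound titrations. Toxicity is scored from CellTiter-Glo luminescence, with DMSO as full viability and medium alone as none.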
IL-1B inflam inh = inhibitors of inflammasome signaling (IL-1 beta secretion). 360,000 tested, 4.7% active. activity change, % at 57.5 µM. THP-1 LPS/ATP IL-1B secretion, AlphaLISA, 16 h; active compounds read low. AID 743279; in the data active = activity change below about -50%; inconclusive = mostly about -30% to -49%
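THP-1 cells pretreated 1 hr with compounds (up to 57.5 uM final), then stimulated with LPS (250 ng/mL final) plus ATP (1.25 mM final); secreted IL-1B measured by AlphaLISA after 16 hr, decreased signal indicating inhibition.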
Each line names hits and unclear results; the compound was inactive in the other large screens; ! = not active in a repeat. Unless noted, calls follow the shape of the dose curve; as a rule, active = well fitted curve in the direction sought with a large enough effect; inconclusive = small, poorly fitted or top-dose-only effect, or another doubt; inactive = no such curve, though single readings can be large; an effect the other way counts as inactive or inconclusive.

CCN1C(=O)[C@@H]2[C@@H](c3ccc(-c4ccc(C(C)=O)cc4)cc3)N3CCCC[C@@]3(C(=O)OC)[C@@H]2C1=O	TDP1 cell noCPT 18µM, DT40 TDP1 CPT 16µM
Cc1nnc(SCCN2CCOCC2)n1C	none
O=C(CN1C(=O)C2C3CC(C(Br)C3Br)C2C1=O)N1CCN(Cc2ccccc2)CC1 (stereo unspecified)	none
O=C(NCCC(F)(F)F)C1Cc2c(-c3ccccc3Oc3ccccc3)ccnc2O1 (stereo unspecified)	TDP1 cell noCPT inconclusive, IL-1B inflam inh inconclusive
CN(C)C(=O)c1c([N+](=O)[O-])ncn1C	none
CCOc1cc(/C=C/c2cccc[n+]2C)ccc1OCC(=O)Nc1ccc(C)cc1	TDP1 cell noCPT 16.4µM, DT40 TDP1 CPT 20.6µM, IL-1B inflam inh -70.5
CCCCCCCCCCCCN1C/C(=C\C(=O)OCC)c2cc(C(F)(F)F)ccc2S1(=O)=O	TDP1 cell noCPT inconclusive, DT40 TDP1 CPT inconclusive
CC1CCCCN1C(=O)c1cc2nc(-c3ccccc3)cc(-c3ccccc3)n2n1 (stereo unspecified)	TDP1 cell noCPT 23µM, DT40 TDP1 CPT 16µM, HT1080NT lethal inconclusive, HT1080 IDH1KD tx inconclusive, IL-1B inflam inh -61
c1ccc(C2[C@H]3CN(Cc4cccnc4)[C@H](c4ccccc4)C34CC2(c2cccnc2)C4)cc1 (stereo partly specified)	TDP1 cell noCPT inconclusive, DT40 TDP1 CPT inconclusive, HT1080NT lethal inconclusive, HT1080 IDH1KD tx inconclusive
COc1ccc(NC(=O)c2ccc(-c3nn(C)c(=O)c4ccccc34)cc2)cc1C(N)=O	IL-1B inflam inh inconclusive
CC1CCc2c(sc(NC(=O)c3ccccc3)c2C(=O)Nc2ccccc2)C1 (stereo unspecified)	TDP1 cell noCPT 20.6µM, DT40 TDP1 CPT 9.2µM (no result: HT1080NT lethal, HT1080 IDH1KD tx, IL-1B inflam inh)
Cc1ccc(C(=O)NCCn2c(C)cc3ccccc32)cc1C	TDP1 cell noCPT 10.3µM, DT40 TDP1 CPT 11.6µM (no result: HT1080NT lethal, HT1080 IDH1KD tx, IL-1B inflam inh)
COc1ccc(CCc2ccc3cc(OC)ccc3n2)cc1	TDP1 cell noCPT inconclusive, DT40 TDP1 CPT inconclusive, IL-1B inflam inh -54.9
CCCc1nc2oc3cc(OC)ccc3c(=O)c2c(=O)n1Cc1ccco1	TDP1 cell noCPT inconclusive
COc1ccccc1NC(=O)Cn1nc(-c2ccncc2)nc1SCC(=O)NC1CCCC1	TDP1 cell noCPT 15µM, DT40 TDP1 CPT 13µM
O=C1CN(C(=O)Nc2ccccc2Cl)C(c2ccccc2)c2c(sc3c2CCCC3)N1 (stereo unspecified)	TDP1 cell noCPT inconclusive, DT40 TDP1 CPT 23µM (no result: HT1080NT lethal, HT1080 IDH1KD tx, IL-1B inflam inh)
Cc1cccc(C(=O)N[C@H](C(=O)Nc2ccc3c(c2)OCO3)C(C)C)c1	none
Cc1ccc(C)n1-c1ccc(N2CCOCC2)c(Br)c1	TDP1 cell noCPT 15µM, DT40 TDP1 CPT 18µM, HT1080NT lethal inconclusive, HT1080 IDH1KD tx inconclusive, IL-1B inflam inh inconclusive
COC(=O)c1ccc2c(c1)N(Cc1nc(-c3ccc(Cl)cc3)oc1C)C(=O)C1CCCN21 (stereo unspecified)	TDP1 cell noCPT inconclusive, DT40 TDP1 CPT 21µM
O=C(NCCn1cccn1)c1ccc(OC2CCN(CCc3ccccc3)CC2)cc1	IL-1B inflam inh -81
O=C(Nc1ccccc1)Nc1ccc(Br)c(Cl)c1	TDP1 cell noCPT 16µM, DT40 TDP1 CPT inconclusive, IL-1B inflam inh inconclusive
COc1ccc(CCNC(=O)C(=O)NCC(c2ccco2)S(=O)(=O)c2ccccc2)cc1 (stereo unspecified)	none (no result: HT1080NT lethal, HT1080 IDH1KD tx, IL-1B inflam inh)
O=C(NCCN1CCOCC1)c1ccc2c(c1)N(Cc1ccc(Cl)cc1)C(=O)CS2	TDP1 cell noCPT inconclusive, DT40 TDP1 CPT inconclusive, HT1080 IDH1KD tx inconclusive
CC1CCCCC1NC(=O)COC(=O)c1c2c(nc3ccccc13)/C(=C\c1ccco1)CC2 (stereo unspecified)	TDP1 cell noCPT 23µM, DT40 TDP1 CPT 29µM, IL-1B inflam inh inconclusive
Cc1cc(NS(=O)(=O)c2c(C)c(C)cc(C)c2C)no1	none
Cc1c(C)n(C)c2ccc(C(=O)Nc3cccc4ccccc34)cc12	TDP1 cell noCPT inconclusive, DT40 TDP1 CPT 25.9µM
O=C(Nc1ccc(F)cc1F)N1CCC(c2nc3ccccc3o2)CC1	none
C/[N+]([O-])=C\c1coc2ccccc2c1=O	none
CC1(C)C(=O)N(c2ccccc2)C1c1ccccc1O (stereo unspecified)	TDP1 cell noCPT 16.4µM, DT40 TDP1 CPT inconclusive, HT1080NT lethal inconclusive, HT1080 IDH1KD tx inconclusive
COc1ccc(C(O)c2nc(-c3cc(F)cc(F)c3)cs2)cc1 (stereo unspecified)	TDP1 cell noCPT 16µM, DT40 TDP1 CPT 16µM, HT1080NT lethal inconclusive, HT1080 IDH1KD tx inconclusive
O=C(Nn1cnnc1)c1cc(Br)ccc1Cl	none
c1ccc(C2[C@H]3CN(CC4CCCCC4)[C@H](c4ccccc4)C34CC2(c2cccnc2)C4)cc1 (stereo partly specified)	TDP1 cell noCPT 18µM, DT40 TDP1 CPT 23µM
O=C(NCCCn1cccn1)c1cc(COc2ccc(F)cc2Cl)on1	none
COc1ccccc1NC(=O)Cc1ccc(-c2ccccc2)cc1	TDP1 cell noCPT inconclusive, DT40 TDP1 CPT inconclusive, HT1080NT lethal inconclusive, HT1080 IDH1KD tx inconclusive, IL-1B inflam inh -80
CCOC(=O)Nc1ccc(N2CCOCC2)c(S(=O)(=O)Nc2ccc(Cl)cc2)c1	TDP1 cell noCPT inconclusive, DT40 TDP1 CPT inconclusive, HT1080NT lethal inconclusive, HT1080 IDH1KD tx inconclusive
Cc1ccc(C)c(N2CCN(S(=O)(=O)c3c(C)[nH]c(C)c3C(=O)N3CCCCC3)CC2)c1	TDP1 cell noCPT inconclusive, DT40 TDP1 CPT inconclusive
CCCCCCn1c(CN2CCC(C)CC2)nc2c1c(=O)n(C)c(=O)n2C	TDP1 cell noCPT 16µM, DT40 TDP1 CPT inconclusive
COc1cc2c(cc1OC)CN(C(C)C(=O)N1CCc3ccccc31)CC2 (stereo unspecified)	TDP1 cell noCPT 18µM, DT40 TDP1 CPT inconclusive, HT1080NT lethal inconclusive, HT1080 IDH1KD tx inconclusive
Cc1ccc(C23CC4CC(CC(C(=O)NC(C(=O)O)C(C)C)(C4)C2)C3)cc1 (stereo unspecified)	none
COc1ccc(NC(=O)CN(C)C(=O)c2cc3c(cc2Cl)N2CCCCCC2=NS3(=O)=O)cc1	none
O=C(CCN1C(=O)/C(=C\c2ccccc2)SC1=S)NNC(=O)c1ccccc1O	TDP1 cell noCPT 25.9µM, DT40 TDP1 CPT 20.6µM, HT1080NT lethal inconclusive, HT1080 IDH1KD tx inconclusive
COC(=O)C1=C(C)N(Cc2ccc(C)cc2)C(=O)/C1=C\c1cc(OC)c(OC)c(OC)c1	TDP1 cell noCPT 20.6µM, DT40 TDP1 CPT inconclusive, HT1080NT lethal inconclusive, HT1080 IDH1KD tx 16.4µM, IL-1B inflam inh -79.1
Cc1ccc2[nH]cc(CCNC(=O)Nc3ccccc3)c2c1	TDP1 cell noCPT inconclusive, DT40 TDP1 CPT inconclusive
CC12CCC(=O)N1C(C(=O)Nc1ccc(Br)cc1Cl)CS2 (stereo unspecified)	none
Cc1c(C(=O)c2ccc(F)cc2)c2ccccn2c1CCc1ccccn1	TDP1 cell noCPT inconclusive, DT40 TDP1 CPT inconclusive, IL-1B inflam inh -85.7
O=C(COC(=O)c1ccco1)NC1CCCCC1	none
O=C(O)c1cc2nc(-c3ccccc3)cc(-c3ccccc3)n2n1	HT1080 IDH1KD tx inconclusive
CCN1C(C(=O)c2ccccc2)=C(OC(=O)c2ccccc2OC)c2ccccc2S1(=O)=O	TDP1 cell noCPT 3.3µM, DT40 TDP1 CPT 4.6µM (no result: HT1080NT lethal, HT1080 IDH1KD tx, IL-1B inflam inh)
Cc1cccc2cc3c(N)c(C(=O)N4CCc5ccccc54)sc3nc12	TDP1 cell noCPT 2.9µM, DT40 TDP1 CPT 3.7µM, HT1080 IDH1KD tx inconclusive
COCCN(CC1CCCN(C2Cc3ccccc3C2)C1)C(=O)CCC(C)=O (stereo unspecified)	none
COc1ccc(S(=O)(=O)NNC(=O)Nc2ccc(C)cc2C)c(OC)c1	none
CCOC(=O)C1=CCN(S(=O)(=O)c2ccccc2F)C1c1ccccc1 (stereo unspecified)	TDP1 cell noCPT 16.4µM, DT40 TDP1 CPT inconclusive
CC(=O)[C@@]1(O)CC[C@H]2[C@@H]3C=C(Cl)C4=CC(=O)CC[C@]4(C)[C@H]3CC[C@@]21C	DT40 TDP1 CPT inconclusive (no result: HT1080NT lethal, HT1080 IDH1KD tx, IL-1B inflam inh)
